Measurements from PubChem BioAssay AID602428 (Sanford-Burnham Center for Chemical Genomics, 2012).
Hit rate of the full screen: of about 2,500 compounds, about 980 (39%) were called active.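 How the source made its calls: active means mean inhibition at 5 µM reaching about 45% (limit read from the data); inactive means the rest.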 Only a selection was taken, and actives are over-represented in it overall.

Experiment: Gli-SUFU pathway antagonists, confirmation, single concentration, luciferase luminescence, Sufu-KO-LIGHT cells (AID 602428);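 further: plate controls were DMSO-treated cells for no effect and wells lacking cells for full effect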
Conditions: Gli luciferase reporter, at 5 µM, hits give high values

| SMILES | inhibition |
| --- | --- |
| CCOc1cccc(=NC2CCCCC2)c2c(C)[nH]c(C)c12 | 86.4% (active) |
